Measurements taken from PubChem BioAssay AID1159580 (chemical genetic matrix, 2015).
Where “and” joins values, the source holds several entries; their conditions need not be identical. Equal entries are not always repeated. About 2,000 (36%) of roughly 5,500 compounds were called active. About 18% were inconclusive and are not listed. No stated cut-off is given here; in the data, active means normalized growth mostly below about 0.91 (no sharp cut-off); inconclusive means no clear call, values can overlap the other calls; inactive means mostly above about 0.92. Some of the results follow.

Experiment: chemical genetic growth profiling, strain panel (AID 1159580);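 further: tested at 20 µM; growth read once vehicle control cultures reached saturation at 30 °C; 1 = growth at the plate median or of vehicle wells; lower values mean less growth of the strain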
Settings: growth OD

Measured: normalized growth

CCN(CC)CCNC(=O)c1cc(S(C)(=O)=O)ccc1OC
inactive: S. cerevisiae deletion strains, locus YJR066W, strain TOR1, active compounds read low 0.947 | S. cerevisiae deletion strains, locus YJR075W, strain HOC1, active compounds read low 1.03 and 0.995 | S. cerevisiae deletion strains, locus YKL009W, strain mrt4, active compounds read low 1.02 | S. cerevisiae deletion strains, locus YKL068W, active compounds read low 1.01 | S. cerevisiae deletion strains, locus YKL085W, strain MDH1 (second series), active compounds read low 1.02 | S. cerevisiae deletion strains, locus YKL085W, strain MDH1, active compounds read low 1.02 | S. cerevisiae deletion strains, locus YKL160W, strain elf1, active compounds read low 0.944 | S. cerevisiae deletion strains, locus YKL190W, strain CNB1, active compounds read low 1.01 | S. cerevisiae deletion strains, locus YKR001C, strain vps1, active compounds read low 1.01 | S. cerevisiae deletion strains, locus YKR026C, strain gcn3, active compounds read low 0.979 | S. cerevisiae deletion strains, locus YKR091W, strain srl3, active compounds read low 0.962 | S. cerevisiae deletion strains, locus YLL001W, strain dnm1, active compounds read low 0.94 | S. cerevisiae deletion strains, locus YLL026W, active compounds read low 0.975 | S. cerevisiae deletion strains, locus YLL041C, strain sdh2, active compounds read low 0.972 | S. cerevisiae deletion strains, locus YLR027C, strain aat2, active compounds read low 0.963 | S. cerevisiae deletion strains, locus YLR039C, strain RIC1, active compounds read low 1.03 | S. cerevisiae deletion strains, locus YLR058C, strain SHM2, active compounds read low 1.01 | S. cerevisiae deletion strains, locus YLR102C, strain apc9, active compounds read low 1.01 | S. cerevisiae deletion strains, locus YLR113W, strain HOG1, active compounds read low 0.984 | S. cerevisiae deletion strains, locus YLR221C, strain rsa3, active compounds read low 0.948 | S. cerevisiae deletion strains, locus YLR258W, strain gsy2, active compounds read low 0.981 | S. cerevisiae deletion strains, locus YLR262C, strain YPT6 (second series), active compounds read low 0.976 | S. cerevisiae deletion strains, locus YLR262C, strain YPT6, active compounds read low 1.06 | S. cerevisiae deletion strains, locus YLR268W, strain sec22, active compounds read low 1.02 | S. cerevisiae deletion strains, locus YLR320W, strain mms22, active compounds read low 0.941 | S. cerevisiae deletion strains, locus YLR330W, strain CHS5, active compounds read low 1.01 | S. cerevisiae deletion strains, locus YLR342W, strain FKS1 (second series), active compounds read low 1.02 | S. cerevisiae deletion strains, locus YLR342W, strain FKS1, active compounds read low 0.963 | S. cerevisiae deletion strains, locus YLR357W, strain rsc2, active compounds read low 0.927 | S. cerevisiae deletion strains, locus YLR370C, strain arc18, active compounds read low 0.969 | S. cerevisiae deletion strains, locus YLR371W, strain rom2, active compounds read low 1.01 | S. cerevisiae deletion strains, locus YLR384C, strain iki3, active compounds read low 0.971 | S. cerevisiae deletion strains, locus YLR418C, strain cdc73, active compounds read low 1.04 | S. cerevisiae deletion strains, locus YML016C, strain PPZ1, active compounds read low 1.01 | S. cerevisiae deletion strains, locus YML032C, strain rad52, active compounds read low 1.01 | S. cerevisiae deletion strains, locus YML120C, strain ndi1, active compounds read low 0.944 | S. cerevisiae deletion strains, locus YML124C, strain tub3, active compounds read low 1.01 | S. cerevisiae deletion strains, locus YMR058W, strain fet3, active compounds read low 0.969 | S. cerevisiae deletion strains, locus YMR078C, strain ctf18, active compounds read low 1.01 | S. cerevisiae deletion strains, locus YMR125W, strain sto1, active compounds read low 0.963 | S. cerevisiae deletion strains, locus YMR129W, active compounds read low 0.974 | S. cerevisiae deletion strains, locus YMR205C, strain PFK2, active compounds read low 0.941 | S. cerevisiae deletion strains, locus YMR223W, strain ubp8, active compounds read low 1.03 | S. cerevisiae deletion strains, locus YMR231W, strain pep5, active compounds read low 0.973 | S. cerevisiae deletion strains, locus YMR263W, strain SAP30, active compounds read low 1 | S. cerevisiae deletion strains, locus YMR307W, strain GAS1, active compounds read low 1.06 and 0.987 | S. cerevisiae deletion strains, locus YNL067W, strain RPL9B, active compounds read low 1 | S. cerevisiae deletion strains, locus YNL071W, strain lat1, active compounds read low 0.975 | S. cerevisiae deletion strains, locus YNL128W, strain TEP1, active compounds read low 1.02 | S. cerevisiae deletion strains, locus YNL153C, strain GIM3, active compounds read low 1.02 | S. cerevisiae deletion strains, locus YNL175C, strain NOP13, active compounds read low 1.01 | S. cerevisiae deletion strains, locus YNL183C, strain NPR1, active compounds read low 0.921 | S. cerevisiae deletion strains, locus YNL197C, strain WHI3, active compounds read low 1.03 | S. cerevisiae deletion strains, locus YNL209W, strain ssb2, active compounds read low 0.972 | S. cerevisiae deletion strains, locus YNL224C, strain SQS1, active compounds read low 1 | S. cerevisiae deletion strains, locus YNL233W, strain BNI4, active compounds read low 1 | S. cerevisiae deletion strains, locus YNL248C, strain rpa49, active compounds read low 0.971 | S. cerevisiae deletion strains, locus YNL250W, strain rad50, active compounds read low 1.04 | S. cerevisiae deletion strains, locus YNL271C, strain bni1, active compounds read low 1 | S. cerevisiae deletion strains, locus YNL298W, strain CLA4, active compounds read low 1.01 | S. cerevisiae deletion strains, locus YNL307C, strain MCK1, active compounds read low 1.02 | S. cerevisiae deletion strains, locus YNL322C, strain KRE1 (second series), active compounds read low 0.956 | S. cerevisiae deletion strains, locus YNL322C, strain KRE1, active compounds read low 0.961 | S. cerevisiae deletion strains, locus YNR049C, strain mso1, active compounds read low 0.96 | S. cerevisiae deletion strains, locus YNR052C, strain pop2, active compounds read low 1.01 | S. cerevisiae deletion strains, locus YOL006C, strain TOP1, active compounds read low 1.01 | S. cerevisiae deletion strains, locus YOL012C, strain htz1 0.994 | S. cerevisiae deletion strains, locus YOL147C, strain pex11, active compounds read low 1.01 | S. cerevisiae deletion strains, locus YOR001W, strain rrp6, active compounds read low 0.968 | S. cerevisiae deletion strains, locus YOR061W, strain CKA2, active compounds read low 1.01 | S. cerevisiae deletion strains, locus YOR069W, strain VPS5, active compounds read low 1.01 | S. cerevisiae deletion strains, locus YOR070C, strain gyp1, active compounds read low 0.98 | S. cerevisiae deletion strains, locus YOR080W, strain dia2, active compounds read low 0.959 | S. cerevisiae deletion strains, locus YOR083W, strain WHI5 (second series), active compounds read low 1 | S. cerevisiae deletion strains, locus YOR083W, strain WHI5, active compounds read low 0.94 | S. cerevisiae deletion strains, locus YOR106W, strain vam3, active compounds read low 0.939 | S. cerevisiae deletion strains, locus YOR136W, strain idh2, active compounds read low 1.01 | S. cerevisiae deletion strains, locus YOR144C, strain elg1, active compounds read low 1.01 | S. cerevisiae deletion strains, locus YOR184W, strain ser1, active compounds read low 1.01 | S. cerevisiae deletion strains, locus YOR231W, strain MKK1, active compounds read low 0.978 | S. cerevisiae deletion strains, locus YOR265W, strain rbl2, active compounds read low 0.979 | S. cerevisiae deletion strains, locus YOR270C, strain vph1, active compounds read low 0.933 | S. cerevisiae deletion strains, locus YOR290C, strain snf2, active compounds read low 0.928 | S. cerevisiae deletion strains, locus YOR316C, strain cot1, active compounds read low 1.01 | S. cerevisiae deletion strains, locus YPL051W, strain arl3, active compounds read low 1 | S. cerevisiae deletion strains, locus YPL055C, strain LGE1, active compounds read low 0.983 and 0.98 | S. cerevisiae deletion strains, locus YPL078C, strain atp4, active compounds read low 0.962 | S. cerevisiae deletion strains, locus YPL106C, strain sse1, active compounds read low 0.931 | S. cerevisiae deletion strains, locus YPL240C, strain hsp82, active compounds read low 0.988 | S. cerevisiae deletion strains, locus YPL256C, strain CLN2, active compounds read low 0.981 | S. cerevisiae deletion strains, locus YPR119W, strain clb2, active compounds read low 1 | S. cerevisiae deletion strains, locus YPR141C, strain kar3, active compounds read low 1.01 | S. cerevisiae deletion strains, locus YPR163C, strain tif3, active compounds read low 1.01 | S. cerevisiae deletion strains, locus YPR167C, strain met16, active compounds read low 1.01 | S. cerevisiae deletion strains, strain wtn01, active compounds read low 1.01 | S. cerevisiae strains, strain wild type, active compounds read low 1.01
